# Measurements from PubChem BioAssay AID588591 (National Center for Advancing Translational Sciences (NCATS), 2011).
# The campaign covered roughly 390,000 compounds. About 4,700 (1.2%) were called active. Another 4% or so got no clear call; they are omitted. Calls follow the shape of the dose curve; as a rule, active = well fitted inhibition curve with a large enough effect; inconclusive = small, poorly fitted or top-dose-only effect, or another doubt; inactive = no such curve, though single readings can be large or run the other way. The sample as a whole holds a higher share of actives than the screen did.
# Target: DNA polymerase eta (Homo sapiens) (UniProt Q9Y253)
# Sequence (Q9Y253 whole entry, looked up): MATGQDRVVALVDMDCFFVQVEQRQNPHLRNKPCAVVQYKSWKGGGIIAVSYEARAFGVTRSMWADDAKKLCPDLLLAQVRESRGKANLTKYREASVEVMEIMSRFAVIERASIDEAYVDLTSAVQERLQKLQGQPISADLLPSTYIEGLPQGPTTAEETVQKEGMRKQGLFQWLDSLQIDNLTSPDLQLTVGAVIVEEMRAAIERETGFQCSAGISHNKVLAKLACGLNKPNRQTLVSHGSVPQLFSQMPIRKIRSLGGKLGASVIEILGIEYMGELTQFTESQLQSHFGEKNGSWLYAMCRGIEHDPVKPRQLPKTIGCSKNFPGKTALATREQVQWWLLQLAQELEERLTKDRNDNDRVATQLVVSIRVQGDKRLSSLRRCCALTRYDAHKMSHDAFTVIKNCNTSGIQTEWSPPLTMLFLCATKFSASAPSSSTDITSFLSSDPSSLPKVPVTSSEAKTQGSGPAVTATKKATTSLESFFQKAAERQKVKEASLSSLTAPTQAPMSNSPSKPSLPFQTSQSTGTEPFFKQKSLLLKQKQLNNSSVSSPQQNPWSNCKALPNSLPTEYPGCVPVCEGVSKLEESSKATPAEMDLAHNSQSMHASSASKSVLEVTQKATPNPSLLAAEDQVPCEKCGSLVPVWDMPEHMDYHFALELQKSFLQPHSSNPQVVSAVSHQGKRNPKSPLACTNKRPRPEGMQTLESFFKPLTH
# Assay: qHTS for Inhibitors of Polymerase Eta
# Conditions: recombinant Pol eta, fluorescent DNA replication assay; series mostly up to 114 µM; activity change, negative = inhibition: at the top concentration
# Source text: The Y-family of DNA polymerases, such as Pol eta, are specifically involved in DNA repair. Pol eta copies undamaged DNA with a lower fidelity than other DNA-directed polymerases. However, it accurately replicates UV-damaged DNA; when thymine dimers are present, this polymerase inserts the complementary nucleotides in the newly synthesized DNA, thereby bypassing the lesion and suppressing the mutagenic effect of UV-induced DNA damage. […] Thus, while pol eta's (and most likely iota's) normal function is to protect humans against the deleterious consequences of DNA damage, under certain conditions they can have deleterious effects on human health. As a consequence, we propose to utilize a high throughput replication assay to identify small molecule inhibitors of pol eta. In a collaboration between the National Institute of Child Health & Human Development (NICHD) and NIH Chemical Genomics Center, a high-throughput, fluorescent screen was developed to screen the NIH Molecular Libraries Small Molecule Repository (MLSMR). This screen is used to identify inhibitors of pol eta. NIH Chemical Genomics Center [NCGC] NIH Molecular Libraries Probe Centers Network [MLPCN] MLPCN Grant: MH090825 Assay Submitter (PI): Roger Woodgate, NICHD)
# Three microliters of reagents (buffer in column 3 and 4 as negative control and 10 nM Pol eta in columns 1, 2, and 5-48) were dispensed into a 1,536-well black solid-bottomed plate. Compounds (23 nL) were transferred via Kalypsys pin tool equipped with 1536-pin array. The plates were then incubated for 15 min at room temperature, and 1 µL substrate (50 nM final concentration) was added to start the reaction and kinetically read twice at 0 min and 10 min on the Viewlux reader
# % is scaled to controls: 0 for no effect and ±100 for the full control effect; potency is read from the fitted curve at half-maximal effect.
Compound,Potency,"activity change, negative = inhibition"
COC(=O)N(c1ccc(OC)cc1)P1(=S)OCCC(C)O1 (stereo not given),–,-7.27% (inactive)
Cc1ccc(CN2CCCC(C(=O)c3ccc4c(c3)OCO4)C2)cc1C (stereo not given),–,31.1% (inactive)
CN1C2C=C(N(C(=O)c3ccc(Cl)cc3)c3ccccc3)CC1CC2 (stereo not given),–,-9.96% (inactive)
CCN1CCN(c2nc3c(c(=O)[nH]2)CCC3)CC1,–,-11.4% (inactive)
CN1CCN(/N=C/c2c[nH]c3ccccc23)CC1,–,-23.5% (inactive)
O=C(O)C1C2CCC(O2)C1C(=O)O (stereo not given),–,-2.24% [at 57.1 µM] (inactive)
Cc1ccnc(-n2c(C)cc(/C=C3\C(=O)NC(=S)N(C)C3=O)c2C)c1,–,-22.2% (inactive)
O=C(Nc1ccc(Cl)cc1C(=O)c1ccccc1)c1cc(Cl)cc(Cl)c1,–,-12% (inactive)
CCOC(=O)C1=C(C)OC(N)=C(C(=O)OC)C12C(=O)Nc1ccc(Br)cc12 (stereo not given),–,-6.19% (inactive)
Cc1c(Oc2cc(NN3CCCCC3)c([N+](=O)[O-])cc2[N+](=O)[O-])cccc1[N+](=O)[O-],–,-7.33% (inactive)
Cc1cccc(N2C(=O)NC(=O)/C(=C\c3cnn(-c4ccccc4)c3)C2=O)c1,20 µM (active),–
CC(=O)c1c(O)n(C2CCCCCC2)c(=O)[nH]c1=O,–,6.54% (inactive)
Cc1ccc(-n2c(C)cc(/C=C3\C(=O)NC(=O)N(C)C3=O)c2C)cc1C,11.2 µM (active),–
CCC1(CC(C)c2ccccc2)C(=O)NC(=O)NC1=O (stereo not given),–,1.04% (inactive)
CCN1C(=O)NC(=O)C2(CCCC2)C1=O,–,-7.47% (inactive)
c1ccc2c(c1)[I+]c1ccccc1-2,–,0.161% [at 57.1 µM] (inactive)
Cc1cccc(NC(=O)OC2CN3CCC2CC3)c1 (stereo not given),–,-12.7% (inactive)
COc1ccc(C2C=C(C)Oc3c2c(=O)oc2ccccc32)cc1OC (stereo not given),–,1.27% (inactive)
CN(C)c1ccc(/C=C2\CC3C4CC=C5CC(O)CCC5(C)C4CCC3(C)C2=O)cc1 (stereo not given),–,1.76% (inactive)
COc1cccc(CN2CCCC(C(=O)c3ccccc3SC)C2)c1O (stereo not given),–,-19% (inactive)
CCOC(=O)c1ncn2c1[C@@H]1CCCN1C(=O)c1cc(OC)ccc1-2,–,-2.57% [at 57.1 µM] (inactive)
C=CCN(CC=C)C(=O)Nc1ccc(OCC)cc1,–,-2.67% (inactive)
CCCCN1C2CCC1CC(OC(c1ccc(F)cc1)c1ccc(F)cc1)C2 (stereo not given),–,-6.59% [at 57.1 µM] (inactive)
C[C@H]1CN([C@@H](C)CO)C(=O)CCCn2nncc2CO[C@H]1CN(C)C(=O)Oc1ccccc1,–,-7.47% (inactive)
O=C1NC(=O)N(Cc2ccco2)C(=O)/C1=C\c1ccc(-c2ccc(F)cc2)o1,25.1 µM (active),–

Compound,Potency,"activity change, negative = inhibition"
COc1cccc(N2C(=O)NC(=O)/C(=C\c3ccc([N+](=O)[O-])s3)C2=O)c1,17.8 µM (active),–
COC(=O)C1=C(c2cc3ccccc3s2)C[C@@H]2CC[C@H]1N2C(=O)NC(C)C,–,-1.91% (inactive)
CCN(N=Nc1nonc1OC)c1nonc1OC,–,-12.3% (inactive)
CC(=NC1CCN(Cc2ccccc2)CC1)c1c(O)n(C)c(=O)n(C)c1=O,–,-9.48% (inactive)
Cc1cc(/C=C2/C(=O)NC(=O)N(Cc3ccco3)C2=O)c(C)n1-c1ccc(C(=O)O)cc1,17.8 µM (active),–
O=C1NC(=O)N(c2ccccc2)C(=O)/C1=C/c1ccc([N+](=O)[O-])s1,10 µM (active),–
O=C1NC(=O)C(C/C=C/c2ccccc2)C(=O)N1,–,-5.62% (inactive)
Nc1ccc([N+](=O)[O-])cc1,–,-1.32% (inactive)
COc1cccc(OC)c1C(=O)NC(=S)N1C[C@H]2C[C@H](C1)c1cccc(=O)n1C2,–,-12.9% (inactive)
CN(C)S(=O)(=O)c1cc(C(=O)N2CCC(C(=O)O)(c3ccccc3)CC2)ccc1Cl,–,-13.7% (inactive)
CC(=O)NBr,–,0.441% [at 57.1 µM] (inactive)
Fc1cccc(F)c1CN1CCN(Cc2c(F)cccc2F)CC1,–,6.32% (inactive)
CCOC(=O)C1SC2(C(F)(F)C(F)F)CC1(O)c1c(c(OC)c3occc3c1OC)O2 (stereo not given),–,0.0717% (inactive)
CCOC(=O)C(O)(c1ccc(N)c(OC)c1)C(F)(F)F (stereo not given),–,-15.8% (inactive)
CC1=C(C(=O)Nc2ccccc2)S(=O)(=O)CCO1,–,-0.941% (inactive)
C=CC12CN(C)[C@@H]3C4CO[C@H](C[C@H]41)[C@]1(C(=O)Nc4ccccc41)[C@@H]32 (stereo not given in full),–,-3.38% (inactive)
CCOc1ccc(-c2cc(C)n3nc(C(=O)Nc4ccc(C)c(C)c4)cc3n2)cc1,70.8 µM (active),–
CN(c1ccccc1)c1ccc([N+](=O)[O-])c2nonc12,–,-2.95% (inactive)
COc1ccc(N2C(=O)/C(=C/c3ccco3)C(=O)NC2=S)cc1,1.12 µM (active),–
O=C(CCCn1c(=O)[nH]c2cc(Cl)ccc2c1=O)N1CCC2(CC1)OCCO2,–,-5.01% (inactive)
COC(=O)C1=C(c2c(C)noc2C)C[C@@H]2CC[C@H]1N2C(=O)NCc1ccc2c(c1)OCO2,–,-20.6% (inactive)
O=C1NC(=O)N(CCc2ccc(F)cc2)C(=O)/C1=C/C=C/c1ccccc1,50.1 µM (active),–
Cn1cc(C(=O)OCC(=O)N2CCCC2)c2ccccc21,–,-7.55% (inactive)
Cc1cc(C(=O)OCC(=O)Nc2c(F)cccc2F)c(C)n1C1CC1,–,-8.46% (inactive)
CN1CCc2nc(SC(C(=O)O)c3ccccc3)c(C#N)c(-c3cccs3)c2C1 (stereo not given),31.6 µM (active),–

Compound,Potency,"activity change, negative = inhibition"
CN(C)/C=C(\C=[N+](C)C)c1[nH]ncc1[N+](=O)[O-],–,-11.4% (inactive)
COC(=O)C1=C(c2ccc(OCc3ccccc3)cc2)C[C@@H]2CC[C@H]1N2C(=O)NCc1ccc(Cl)cc1,–,-23.3% (inactive)
C[C@@H]1CC[C@@]2(OC1)O[C@H]1C[C@H]3[C@@H]4CC=C5C[C@@H](O)[C@H](O)C[C@]5(C)C4CC[C@]3(C)[C@H]1[C@@H]2C (stereo not given in full),89.1 µM (active),–
CC1CCCN1CCC(C(N)=O)(c1ccccc1)c1ccccc1 (stereo not given),–,-6.87% (inactive)
Cc1ccc(-n2c(/C=C/c3cccc(C(F)(F)F)c3)nc3ccccc3c2=O)cc1,–,-2.12% (inactive)
O=C1NC(=O)N(Cc2ccco2)C(=O)/C1=C\c1cccn1CCOc1ccccc1,79.4 µM (active),–
c1cc2c(cc1C1OCC3C(c4ccc5c(c4)OCO5)OCC13)OCO2 (stereo not given),–,-9.72% (inactive)
COc1ccc(-n2c(O)c(C(C)=Nc3ccc4c(c3)CCC4)c(=O)[nH]c2=O)cc1,–,-16.7% (inactive)
CC(=O)N1CN2CN(C(C)=O)CC(C(=O)c3ccc(Br)cc3)(C2)C1,–,-12.3% (inactive)
O=C1NC(=O)N(c2ccc(F)cc2)C(=O)/C1=C/c1ccc2c(c1)CCCN2Cc1ccccc1,20 µM (active),–
CCc1ccc(OCC(=O)N2CCN(CC(=O)Nc3ccccc3Cl)CC2)cc1,–,-21.1% (inactive)
COC(=O)C(O)(c1ccc(NC(=O)c2ccco2)c(OC)c1)C(F)(F)F (stereo not given),–,-12.3% (inactive)
Cn1c(O)c(C=Nc2ccc3c(c2)CCC3)c(=O)n(C)c1=O,–,5.46% (inactive)
Cn1c(O)c(C=NCCN2CCNCC2)c(=O)n(C)c1=O,–,-5.18% (inactive)
COc1ccc(C(=O)CC2C(=O)N(C)C(=O)N(C)C2=O)cc1,–,-4.75% (inactive)
CCN(CC)C(=O)c1ccc(NC(=O)c2sccc2-c2ccccc2)cc1,–,-7.87% (inactive)
CC[N+](CC)(CC)CCCCCCCCCC[N+](CC)(CC)CC,–,-1.02% (inactive)
Cc1ccc(P(=S)(c2ccc(C)o2)N2CCOCC2)o1,–,0.879% (inactive)
Cc1c(C(=O)O)cccc1-n1c(C)cc(/C=C2\C(=O)NC(=O)N(c3ccc4c(c3)OCO4)C2=O)c1C,5.01 µM (active),–
C[C@@H]1C[C@@H]2O[C@H]2/C=C\C=C\C(=O)Cc2c(Cl)c(O)cc(O)c2C(=O)O1,10 µM (active),–
Cc1cccc(OP(=O)(Oc2cccc(C)c2)OC(c2ccccc2)C(F)(F)F)c1 (stereo not given),–,-15% (inactive)
CC(C)c1ccc(OCC(=O)N2CCN(C)CC2)c(Br)c1,–,1.25% (inactive)
c1ccc2sc(N3CCNCC3)nc2c1,–,-1.82% (inactive)
Cc1cc2ccccn2c1C(C[N+](=O)[O-])c1c(F)cccc1Cl (stereo not given),–,-12.9% (inactive)
CC1=C(C(=O)Nc2ccccc2)SCCO1,–,-19.1% (inactive)
